Screens: PubChem, Sanford-Burnham Center for Chemical Genomics
An excerpt weighted towards active compounds, which were near 28% of everything screened.
CYP2C19 inh: inhibitors of human CYP2C19. P33261. CYP2C19 Supersomes, luciferin-H EGE luminescence, 30 min. inhibition, % at 5 µM. 96,000 tested, 21% active. AID 778;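 active = CYP2C19 inhibition above a set limit at 5 µM in the primary screen, cut at about 50% in these data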
Target sequence (P33261 whole entry, looked up): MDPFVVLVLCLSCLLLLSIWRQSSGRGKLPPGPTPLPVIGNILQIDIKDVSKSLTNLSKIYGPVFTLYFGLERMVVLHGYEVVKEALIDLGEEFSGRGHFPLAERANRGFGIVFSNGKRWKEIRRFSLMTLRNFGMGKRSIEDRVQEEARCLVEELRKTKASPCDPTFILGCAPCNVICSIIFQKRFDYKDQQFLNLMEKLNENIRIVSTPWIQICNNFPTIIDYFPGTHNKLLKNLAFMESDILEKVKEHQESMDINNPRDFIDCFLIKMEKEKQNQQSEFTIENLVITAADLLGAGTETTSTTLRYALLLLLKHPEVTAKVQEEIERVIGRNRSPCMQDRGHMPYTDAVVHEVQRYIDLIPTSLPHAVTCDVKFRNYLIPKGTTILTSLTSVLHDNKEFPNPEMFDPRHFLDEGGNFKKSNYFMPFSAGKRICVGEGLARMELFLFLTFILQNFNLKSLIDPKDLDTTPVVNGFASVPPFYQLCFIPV
CYP2C9 inhib: human CYP2C9 inhibition. P11712. CYP2C9 Supersomes, luciferin-H conversion, luminescence. inhibition, % at 5 µM. 96,000 tested, 20% active. AID 777;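 active = blocking of liver enzyme CYP2C9 beyond about 50% at 5 µM, limit read from the data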
CD11b adhes enh: CD11b/CD18-fibrinogen binding enhancement. AID 1499. 93,000 tested, 0.07% active. P05107+P11215. activation, % at 10 µM. K562 CD11b/CD18 adhesion to fibrinogen, ATPlite luminescence;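 active = 10 µM primary screen giving 50% or more activity, confirmed by 40% or more on retest at that dose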
Mac1 fbg inh: inhibitors of human CD11b/CD18 binding to fibrinogen; 93,000 tested, 0.54% active; P05107+P11215; inhibition, % at 10 µM; AID 1497; K562 CD11b/CD18 adhesion to fibrinogen, ATPlite luminescence; Mn2+ added to activate the integrin;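 active = primary inhibition of 50% or more at 10 µM, then 40% or more on retest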
CYP2C9 act: increases human cytochrome P450 2C9 activity. 96,000 tested, 1.4% active. activation factor at 5 µM. recombinant CYP2C9, luciferin-H conversion, luminescence; hits give high values; factor 1 = untreated enzyme, 0 = blocked. P11712;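 active = activation factor of 2 or more for CYP2C9 at a 5 µM dose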
CYP2C19 act: increases human CYP2C19 enzyme activity | P33261 | recombinant CYP2C19, luciferin-H EGE luminescence; hits give high values; 0 = fully inhibited enzyme, 1 = untreated enzyme | activation factor at 5 µM | 96,000 tested, under 10 active | AID 1025;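 active = activation factor of at least 2 at 5 µM in the primary screen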
Numbers stand for hits; . = inactive; / = not tested or not shown.

SMILES	CYP2C19 inh	CYP2C9 inhib	CD11b adhes enh	Mac1 fbg inh	CYP2C9 act	CYP2C19 act
COc1ccc(S(=O)(=O)N(CC(=O)O)c2ccc(C)cc2)cc1	.	.	.	.	.	.
O=C1NCCN1C(=O)N(c1ccccc1)c1ccccc1	.	.	.	.	.	.
CCOc1ccc(C(=O)N2CCCN(C(=O)c3ccc(OCC)cc3)CC2)cc1	.	61	.	.	.	.
CCOC(=O)C1CCN(C(=O)CSc2nnc(-c3ccco3)n2-c2ccccc2)CC1	53	54	.	.	.	.
COC(=O)COc1ccc(Oc2nc(SC)nc(N(C)C)n2)nn1	.	.	.	.	.	.
Cc1ccc(C(=O)N/N=C/c2nc3ccccc3n2C)cc1	.	.	.	.	.	.
CCOc1ccc(S(=O)(=O)Nc2ccc(S(=O)(=O)N3CCCCC3)cc2)cc1	52.6	86.3	.	.	.	.
Cc1cc(-c2nnco2)c(C)n1-c1ccc(F)cc1	58.0	.	.	.	.	.
COc1ccc(-c2nnc(SCC(=O)N(Cc3ccccc3)C(C)(C)C)o2)cc1OC	.	.	.	.	.	.
COc1ccc(CN2CCN(S(=O)(=O)c3ccc(C)cc3)CC2)cc1Br	.	.	.	.	.	.
CCOC(=O)c1sc(-c2ccccc2)cc1N	90	80	.	.	.	.
COc1cc(C2C(C(=O)c3ccco3)=C(O)C(=O)N2Cc2cccnc2)cc(OC)c1OC (centres undefined)	.	.	.	.	.	.
Cc1cc(C)n(-c2ccc(C(=O)Nc3cc(S(=O)(=O)N(C)C)ccc3Cl)cc2)n1	/	/	.	.	/	/
CC1CCN(S(=O)(=O)Cc2ccccc2Cl)CC1	96.2	.	.	.	3.4	.
COc1cccc(CNC(=O)c2cc3ccccn3n2)c1	66	.	.	.	.	.
CCCCCn1c(=O)[nH]c2cc(C(=O)NCCN(CC)CC)ccc2c1=O	.	.	.	.	.	.
Cc1nnc(-c2cnn(-c3ccccc3)c2N)n1Cc1ccc(F)cc1	.	.	/	/	.	.
Cc1nn2c(=O)cc(COC(=O)c3ccc(S(=O)(=O)N4CCCCC4)cc3)nc2s1	.	.	.	.	.	.
CCOc1ccc(Nc2ncnc3c2cnn3Cc2ccccc2)cc1	.	.	/	/	.	.
Cc1nn(Cc2ccccc2)c2c1C(c1cccc(Cl)c1)C(C#N)=C(N)O2 (centres undefined)	85	91	.	.	.	.
O=[N+]([O-])c1ccc(N2CCCCCC2)c([N+](=O)[O-])c1	.	.	.	.	.	.
O=C(CCC(=O)N(CC(=O)NC1CCCCC1)c1ccc2c(c1)OCO2)Nc1ccccn1	.	.	.	.	.	.
CCOc1ccccc1C(=O)N1CCN=C1SCc1cccnc1	64	.	.	.	.	.
COc1cccc(-c2cc(C(=O)Nn3cnnc3)c3ccccc3n2)c1	77	97	.	.	.	.
Cc1c(Cl)cccc1NC(=O)C1NC(=O)CC1c1ccccc1 (centres undefined)	81	.	.	.	.	.
SMILES	CYP2C19 inh	CYP2C9 inhib	CD11b adhes enh	Mac1 fbg inh	CYP2C9 act	CYP2C19 act
Cc1c(C(=O)Nc2ccc(F)cc2)oc2ccc(S(=O)(=O)N3CC(C)CC(C)C3)cc12 (centres undefined)	.	57.8	.	.	.	.
O=C(CSc1nnc(CNc2ccc(F)cc2)n1Cc1ccccc1)N1CCOCC1	.	.	.	.	.	.
COc1ccccc1S(=O)Cc1ccc(C(=O)NCCc2ccc(Cl)cc2)o1 (centres undefined)	62	65	.	.	.	.
CCCCC1CC(CSC(=N)N)OC1=O (centres undefined)	.	.	/	/	.	.
COc1ccc(N=c2oc3c(OC)cccc3cc2C(=O)NCc2ccco2)c(OC)c1	.	54	.	.	.	.
O=C(c1cc2ccccc2oc1=O)N(Cc1ccccc1)C1CCS(=O)(=O)C1 (centres undefined)	.	.	/	/	.	.
COC(=O)c1ccc(C)c(NC(=O)CCNC(=O)c2ccc([N+](=O)[O-])cc2)c1	/	/	.	.	/	/
COc1cc(NC(=O)Nc2cccc(C(C)=O)c2)cc(OC)c1OC	.	.	.	.	.	.
CCC(CC)C(=O)Nc1ccccc1NC(C)=O	.	.	.	.	.	.
CC1CN(c2nc3c(c(=O)n(C)c(=O)n3C)n2Cc2c(F)cccc2Cl)CC(C)O1 (centres undefined)	.	59	.	.	.	.
Cc1cc(C)n2cc(CSc3nnnn3-c3ccccc3)nc2n1	.	.	.	.	.	.
CCc1nnc(NC(=O)CSc2ccc(-c3nc4ccccc4[nH]3)cn2)s1	.	50.7	.	.	.	.
CN(C)C(=O)C(=O)c1cccn1-c1ccccc1C#N	.	.	.	.	.	.
Cc1cc(F)ccc1S(=O)(=O)Nc1ccccc1C(=O)Nc1ccccc1N1CCOCC1	83	87	/	/	.	.
CC(NC(=O)COC(=O)CCNC(=O)c1ccco1)C12CC3CC(CC(C3)C1)C2 (centres undefined)	51.2	55.6	.	.	.	.
C/C(=N\NC(=O)c1cccc(S(=O)(=O)Nc2ccccc2Cl)c1)c1ccc(-n2ccnc2)cc1	99	100	.	.	.	.
COc1ccc2[nH]cc(CCN=C3SCC(=O)N3C)c2c1	79	.	.	.	.	.
O=C(Nc1nnc(C2CCCC2)s1)C1CCC1	.	56	.	.	.	.
CCOc1ccc2nc(NS(=O)(=O)c3ccc4c(c3)n(C)c(=O)n4C)sc2c1	.	97.6	.	.	.	.
CCOc1ccc(-n2c(=S)sc3c(=O)[nH]c(SCC(=O)N4CCC(C)CC4)nc32)cc1	.	97.1	.	.	.	.
COc1cc(C(=O)Nc2nnc(CC(=O)N3CCOCC3)s2)cc(OC)c1OC	.	.	.	.	.	.
Cc1onc(-c2c(Cl)cccc2Cl)c1C(=O)Nc1ccc2c(c1)OCCO2	54	88	.	.	.	.
O=C(Nc1sc2c(c1C(=O)O)CCC2)c1ccccc1	.	.	.	.	.	.
Cc1ccc(Nc2c(-c3ccc(C)o3)nc3cnccn23)cc1	57.3	.	.	.	.	.
O=C(CC1SC(=O)N(c2ccccc2)C1=O)Nc1ccccc1 (centres undefined)	.	.	.	.	.	.
SMILES	CYP2C19 inh	CYP2C9 inhib	CD11b adhes enh	Mac1 fbg inh	CYP2C9 act	CYP2C19 act
CCN(CC)c1ncnc2sc(C(=O)N3CCN(c4ccc(OC)cc4)CC3)c(C)c12	.	.	.	.	.	.
COc1cc(/C=N\NC(=O)c2sc(N)nc2C)cc(OC)c1OC	.	.	.	.	.	.
Cn1nc([N+](=O)[O-])nc1Oc1ccc2ccccc2c1	.	.	.	.	.	.
Cc1ccc(C(=O)N2CCN(c3ccc(C(F)(F)F)cn3)CC2)c(C)c1	64	.	.	.	.	.
CCOc1cccc(NC(=O)Cc2cccs2)c1	86	58	.	.	.	.
COC(=O)c1ccc(C)c(NC(=O)CCSc2ccccc2)c1	.	55	.	.	.	.
CCCCn1nc(C(=O)N[C@@H](CCSC)c2nc3ccccc3[nH]2)c2ccccc2c1=O	62	90	.	.	.	.
